An excerpt weighted towards active compounds, which were near 2.5% of everything screened.
Pol beta inh: DNA polymerase beta (human) inhibition; P06746; Pol beta primer extension/strand displacement, fluorescence kinetic; Potency, µM (series often up to 114 µM), most hits filed as inhibitors; 1.3% of 340,000 active; AID 485314
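Reaction started by 50 nM substrate onto compound-treated Pol beta (10 nM, 15 min preincubation, room temperature); plates read at 0 min and 10 min. Normalized concentration-effect data fitted by four-parameter Hill equation.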
APEX1 inh: inhibitors of human APE1 endonuclease; recombinant APE1, TAMRA/BHQ-2 abasic DNA cleavage fluorescence; Potency, µM (doses to about 65.8 µM), usual class: inhibitors; 0.35% of 350,000 active; note: nearly all actives have a fitted effect of over 55% in size
Target sequence (P27695 whole entry, looked up): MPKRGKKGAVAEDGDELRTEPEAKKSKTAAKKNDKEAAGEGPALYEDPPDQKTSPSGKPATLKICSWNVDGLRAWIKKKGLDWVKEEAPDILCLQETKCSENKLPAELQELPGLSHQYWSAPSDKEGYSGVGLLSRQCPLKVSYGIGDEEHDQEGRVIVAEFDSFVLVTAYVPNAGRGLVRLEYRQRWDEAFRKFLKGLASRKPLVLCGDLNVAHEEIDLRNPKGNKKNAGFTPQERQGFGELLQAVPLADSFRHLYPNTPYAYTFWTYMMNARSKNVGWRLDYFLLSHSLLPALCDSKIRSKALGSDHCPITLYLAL
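0.75 nM APE1 + cpd, 15 min RT; start w/ 50 nM TAMRA/BHQ-2 THF-abasic dsDNA; kinetic fluor 525/598 nm ×3 reads @60 s; Δ(read3−read1); normalized to DMSO and NSC13755 control wells.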
L3MBTL1 inh: L3MBTL1 (human) inhibition. AlphaScreen L3MBTL1–H3K9me1 peptide binding. Q9Y468. 0.66% of 230,000 active. Potency, µM (highest dose often 57.1 µM), most hits filed as inhibitors; note: nearly all actives have a fitted effect of over 60% in size
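L3MBTL1 50 nM + b-AHA-H3(1-15)K9me1 75 nM, 30 min RT; compound added, 30 min RT; streptavidin donor/Ni-chelate acceptor beads 10 ug/mL each final, 30 min RT dark; AlphaScreen read.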
POLK inh: DNA polymerase kappa (human) inhibition. purified Pol kappa, fluorescent DNA synthesis assay, 10 min. Potency, µM (titrated, usually from 107 µM), most hits filed as inhibitors. 0.53% of 400,000 active
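10 nM Pol kappa preincubated 15 min at room temperature with compounds, then reaction started with substrate at 50 nM final. Fluorescence read kinetically at 0 and 10 min; buffer-only wells served as negative control.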
Pol iota inh: inhibitors of human DNA polymerase iota | Q9UNA4 | Pol iota fluorescent replication assay, 10 min | Potency, µM (series often up to 115 µM), hits mostly inhibitors | 1% of 390,000 active | AID 588590
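Fluorescent replication assay read twice, at 0 min and 10 min after adding 50 nM (final) substrate. Enzyme (10 nM) and compounds were first incubated 15 min at room temperature; enzyme-free buffer wells were negative controls.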
Pol eta inh: DNA polymerase eta (human) inhibition; Q9Y253; recombinant Pol eta, fluorescent DNA replication assay; Potency, µM (top dose mostly 114 µM), usual class: inhibitors; 1.2% of 390,000 active; AID 588591
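Pol eta (10 nM) was preincubated with compounds for 15 min at room temperature, after which fluorescent replication substrate (50 nM final) was added to start the reaction. Fluorescence was read kinetically at 0 and 10 min.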
Each line names hits and unclear results; the compound was inactive in the other large screens. Calls come from the whole dose curve; as a rule, active = well fitted curve in the direction sought with a large enough effect; inconclusive = small, poorly fitted or top-dose-only effect, or another doubt; inactive = no such curve, though single readings can be large; an effect the other way counts as inactive or inconclusive.

CC(=O)Nc1c(S(=O)(=O)c2ccccc2)c2nc3ccccc3nc2n1Cc1ccccc1	none
Cc1cc(N(C)C)ccc1N=Nc1ccc2ncccc2c1	APEX1 inh inconclusive, L3MBTL1 inh 8.9µM
Cc1ccc2nc3sc(C(=O)Nc4c(C)[nH]c(=O)[nH]c4=O)c(N)c3cc2c1	Pol beta inh 50µM, Pol eta inh inconclusive
C=CCC(O)[C@H](Cc1cnc2ccccc2c1)[C@H](/C=C/CCCC)c1ccccc1 (stereo partly drawn)	none (no result: Pol beta inh, L3MBTL1 inh, Pol eta inh)
S=c1[nH]nc(-c2ccccc2Cl)n1/N=C/C=C/c1ccco1	Pol beta inh 20µM, POLK inh 79.4µM, Pol iota inh inconclusive, Pol eta inh 50.1µM
COc1ccc(N2CC(C(=O)Nc3ccc(S(=O)(=O)Nc4nccs4)cc3)CC2=O)c(OC)c1 (stereo not drawn)	POLK inh inconclusive, Pol iota inh inconclusive, Pol eta inh 50µM (no result: Pol beta inh)
CCCSc1nc2sc3c(c2c(=O)n1-c1ccc(C)c(Cl)c1)CCN(C(C)=O)C3	Pol beta inh inconclusive, Pol iota inh inconclusive, Pol eta inh 79.4µM (no result: APEX1 inh, L3MBTL1 inh)
O=C1COc2ccc(C(=O)COC(=O)c3ccccn3)cc2N1	none (no result: Pol beta inh)
O=C1c2ccccc2C(=O)c2c(NCCc3ccc(O)cc3)ccc(NCCc3ccc(O)cc3)c21	none (no result: Pol beta inh, APEX1 inh, L3MBTL1 inh, Pol iota inh, Pol eta inh)
CN(CC(=O)Nc1ccccc1C(F)(F)F)C(=O)CCc1nc2sc3c(c2c(=O)[nH]1)CCCC3	Pol beta inh inconclusive, Pol iota inh inconclusive, Pol eta inh 45µM (no result: L3MBTL1 inh)
O=C(COc1ccc(Cl)cc1)Nc1ncc([N+](=O)[O-])s1	none
COc1ccc(NC(=O)CSc2nnc(-c3ccco3)n2C)cc1	none (no result: L3MBTL1 inh)
CN1C(=O)CSC1=S	none (no result: L3MBTL1 inh)
COc1ccc(/C=C2\SC(=S)N(C(Cc3ccccc3)C(=O)O)C2=O)cc1 (stereo not drawn)	L3MBTL1 inh inconclusive
O=C(CCl)N(c1ccccc1)c1c[nH]c2ccccc12	Pol eta inh 14.1µM
N#CC1=C2SCN(C3CCCCC3)CN2C(=O)CC1c1ccc(Br)cc1 (stereo not drawn)	Pol beta inh inconclusive, Pol iota inh 20µM, Pol eta inh inconclusive (no result: APEX1 inh, L3MBTL1 inh)
CCCCC(C)/C=C(C)/C=C(\C)C(=O)NC1=CC(O)(/C=C/C=C/C=C/C(=O)NC2=C(O)CCC2=O)C2OC2C1=O (stereo not drawn)	APEX1 inh inconclusive, POLK inh 27µM (no result: Pol beta inh, L3MBTL1 inh, Pol iota inh, Pol eta inh)
CN(CC(=O)Nc1ccc(Cl)cc1)C(=O)CCc1nc2sc3c(c2c(=O)[nH]1)CCCC3	L3MBTL1 inh inconclusive, Pol iota inh 28µM, Pol eta inh inconclusive (no result: Pol beta inh)
COc1ccccc1OCCCSc1nc(-c2ccc(C(C)(C)C)cc2)nc2cc(=O)[nH]n12	Pol beta inh inconclusive, POLK inh inconclusive, Pol iota inh inconclusive, Pol eta inh 79µM (no result: APEX1 inh, L3MBTL1 inh)
Cc1ccc(NC(=O)/C(C#N)=C/c2ccc(-c3ccc(Cl)c(C(=O)O)c3)o2)cc1C	POLK inh inconclusive (no result: APEX1 inh, L3MBTL1 inh)
O=C1C(C=Nc2ccccc2O)=C(O)c2ccccc21	Pol beta inh 35µM
COc1ccc(NC(=O)c2cc3c(s2)-c2c(C)cccc2OC3)cc1Cl	Pol beta inh 11µM, Pol eta inh inconclusive (no result: APEX1 inh, L3MBTL1 inh)
COCCOC(=O)C1=C(C)NC2=C(C(=O)CC(C)(C)C2)C1c1cccnc1 (stereo not drawn)	none
C=C(C)COc1ccc2oc(C)c(C(=O)OCCOC)c2c1	Pol iota inh 89µM
Cc1ccnc(NS(=O)(=O)c2ccc(N3C(=O)c4c(Cl)c(Cl)c(Cl)c(Cl)c4C3=O)cc2)n1	Pol eta inh 79µM
Cc1ccc(NC(=O)CSc2nc(-c3ccco3)nc3cc(=O)[nH]n23)cc1C	Pol beta inh 40µM, POLK inh inconclusive, Pol iota inh inconclusive, Pol eta inh inconclusive (no result: APEX1 inh, L3MBTL1 inh)
CC(C)(C)OC(=O)N1CCC(c2cc(=O)n3[nH]cc(C(=O)Nc4ccc(F)c(Cl)c4)c3n2)CC1	Pol iota inh inconclusive
CC(Oc1ccc(S(=O)(=O)N2CCCC2)cc1[N+](=O)[O-])C(=O)NC1(C#N)CCCCC1 (stereo not drawn)	none (no result: Pol beta inh)
COc1ccc(CC(=O)NCc2cccc(Cl)c2)cc1S(=O)(=O)N1CCOCC1	none (no result: Pol beta inh, APEX1 inh, L3MBTL1 inh, POLK inh, Pol iota inh)
Cc1cccc(NC(=O)CSc2nc(-c3cccs3)nc3cc(=O)[nH]n23)c1	Pol beta inh inconclusive, Pol iota inh inconclusive (no result: APEX1 inh, L3MBTL1 inh)
COc1ccc(C2Nc3ccccc3NC3=C2C(=O)CC(C)(C)C3)cc1 (stereo not drawn)	Pol iota inh inconclusive (no result: L3MBTL1 inh)
Oc1ccc2ccccc2c1N=Nc1ccc(F)cc1	L3MBTL1 inh inconclusive
